Source: PubChem BioAssay
Inconclusive results are not listed. Calls of active or inactive are those of the source.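 Rule for the calls, unless noted: active = viability loss from added drug above about 55%, and viability with drug at most 40%, in both replicates (limit read from the data, passing the limit was not always enough); inconclusive = both conditions met in only one replicate; inactive = neither replicate meets both conditions.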

Columns and labels:
[1] = Her2 expression decrease, cell viability multiplex – SKBR3 breast tumor cells, AlphaScreen, ATP viability, primary screen (AID 461;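 active = Her2 level under about 52% in both replicate screens, with viability over 70% of control, limit read from the data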;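 for Her2 level: lower value means less Her2 protein in the cells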;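 for viability: percent of carrier control wells set as 100% viability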); settings: SKBR3 Her2 protein level, 18-24 h, measured here: SKBR3 viability, ATP luminescence, at 10 µM
[2] = molecular target: Receptor tyrosine-protein kinase erbB-2 (Homo sapiens) (UniProt P04626); test: as above; settings: 18-24 h, at 10 µM, stronger effect = lower value
Chain of Receptor tyrosine-protein kinase erbB-2 (Homo sapiens) (P04626 whole entry, looked up): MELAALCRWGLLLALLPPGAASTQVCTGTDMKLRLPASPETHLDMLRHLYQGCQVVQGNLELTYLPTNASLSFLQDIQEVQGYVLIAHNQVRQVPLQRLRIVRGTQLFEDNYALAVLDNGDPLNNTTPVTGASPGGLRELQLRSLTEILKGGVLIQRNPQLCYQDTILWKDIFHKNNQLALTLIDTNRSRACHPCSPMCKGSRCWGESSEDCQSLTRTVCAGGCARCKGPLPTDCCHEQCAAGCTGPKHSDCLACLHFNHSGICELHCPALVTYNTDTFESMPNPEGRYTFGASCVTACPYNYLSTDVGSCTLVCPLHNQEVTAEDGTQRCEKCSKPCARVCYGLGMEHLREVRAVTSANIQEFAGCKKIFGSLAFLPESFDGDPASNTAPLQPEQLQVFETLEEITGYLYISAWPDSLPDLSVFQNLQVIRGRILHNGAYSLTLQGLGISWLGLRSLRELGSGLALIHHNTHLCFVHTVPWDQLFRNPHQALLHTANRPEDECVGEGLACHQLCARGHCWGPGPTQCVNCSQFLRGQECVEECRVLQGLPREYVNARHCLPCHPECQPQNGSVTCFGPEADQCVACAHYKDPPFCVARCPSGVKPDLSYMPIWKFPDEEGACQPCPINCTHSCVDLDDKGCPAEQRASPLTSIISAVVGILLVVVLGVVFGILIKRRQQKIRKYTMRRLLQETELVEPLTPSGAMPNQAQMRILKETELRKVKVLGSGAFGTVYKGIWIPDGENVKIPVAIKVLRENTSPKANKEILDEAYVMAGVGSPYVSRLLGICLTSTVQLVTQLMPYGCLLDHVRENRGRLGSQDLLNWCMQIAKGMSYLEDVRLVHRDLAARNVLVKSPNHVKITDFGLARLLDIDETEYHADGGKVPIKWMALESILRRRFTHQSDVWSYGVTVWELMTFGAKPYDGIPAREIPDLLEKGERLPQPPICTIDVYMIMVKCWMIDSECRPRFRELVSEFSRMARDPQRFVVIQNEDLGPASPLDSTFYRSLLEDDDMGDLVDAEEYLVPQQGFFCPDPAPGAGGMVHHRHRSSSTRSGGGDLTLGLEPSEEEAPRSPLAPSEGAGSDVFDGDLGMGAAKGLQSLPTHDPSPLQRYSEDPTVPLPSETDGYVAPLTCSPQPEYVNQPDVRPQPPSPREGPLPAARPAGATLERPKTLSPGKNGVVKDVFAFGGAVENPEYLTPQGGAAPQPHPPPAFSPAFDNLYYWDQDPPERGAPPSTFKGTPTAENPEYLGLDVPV

[3] = reduced viability of SK-BR-3 breast cancer cells – cell-based, 24 h, human, pilot screen (AID 572;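 active = viability at or below 10% of carrier control in both of two separate runs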;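 note: compound exposure lasted between 18 and 24 h rather than exactly 24 h; 100% = carrier-treated control wells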); settings: SK-BR-3 viability, CellTiter-Glo luminescence, at 10 µM, stronger effect = lower value
[4] = HUVEC growth inhibition – cell-based, human, primary screen (AID 575;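 active = viability at or below 30% in both replicate assays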;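 note: 100% = median of untreated cell wells with 0.1% DMSO on each plate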); settings: HUVEC proliferation, CellTiter-Glo luminescence, 72 h; at 10 µM; stronger effect = lower value
[5] = H69AR cell proliferation blockers – human, duplicate replicates, primary screen (AID 580;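 active = viability at or under a set limit in both replicates, limit being median viability minus 3 SD, cut at about 48% in these data, passing the limit was not always enough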;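 note: 100% = mean luminescence of untreated wells and 0% = no signal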); settings: H69AR lung tumor cells viability, ATP luminescence, 72 h; at 10 µM; stronger effect = lower value
[6] = MRP1 drug-resistance reversers in H69AR cells – cell-based, doxorubicin co-treatment, pilot screen (AID 601); settings: CellTiter-Glo, 72 h, at 10 µM; for differential viability (reversal): stronger effect = higher value
[7] = yeast transport mutant growth inhibition pilot in 384-well plates, post-Golgi transport modulator project (AID 636; in the data active = inhibition above about 31%); settings: absorbance 615 nm, about 18 h, stronger effect = higher value
[8] = growth suppression of yeast trafficking mutant, preliminary HTS, modulators of trafficking downstream of Golgi apparatus project, 1536-format plate, OD 615 nm (AID 637; in the data active = inhibition above about 30%); settings: yeast transport mutant growth, absorbance 615 nm, 18 h; stronger effect = higher value
[9] = S. cerevisiae growth inhibition in permissive medium (OD615), pilot counter-assay for S. cerevisiae lifespan shortening project, permissive growth control (AID 705;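 active = growth inhibition above 25% in both replicates, a cutoff set 3 SD above the mean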); settings: OD615, 24 h, at 10 µM, stronger effect = higher value
[10] = S. cerevisiae growth inhibition in restrictive medium, OD615, pilot screen, restrictive growth control, yeast lifespan reduction project (AID 706;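 active = growth inhibition above a set limit, 3 SD over mean compound inhibition, in both replicates, cut at about 43% in these data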;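 note: modified DeaD lifespan yeast strain shifted to restrictive glucose medium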); settings: OD615, 48 h, at 10 µM, stronger effect = higher value
[11] = doxorubicin toxicity protection in MRP-1 cells – H69AR cells, CellTiter-Glo, duplicate, MRP-1 activator project, pilot screen (AID 807;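 active = viability increase at or above a cutoff of the median across tested compounds plus 3 SD, cut at about 8.5% in these data, passing the limit was not always enough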;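 note: compound pretreatment 18-22 h then 72 h combined with doxorubicin; 0% = doxorubicin alone and 100% = vehicle without doxorubicin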); settings: H69AR viability with doxorubicin, CellTiter-Glo luminescence; at 10 µM; stronger effect = higher value
[12] = viability of HCT116 without oncogenic beta-catenin – human colon tumor cells, pilot screen (AID 823;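 active = cell viability at or below a set limit in both duplicate runs, the limit being the all-compound median minus 4 SD, cut at about 23% in these data, passing the limit was not always enough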;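 note: 0% = wells killed by 20 µM Hyamine and 100% = untreated DMSO cell wells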); settings: HCT116 beta-catenin knockout viability, CellTiter-Glo, 60 h; at 10 µM; stronger effect = lower value
[13] = viability of PTEN-null HCT116 cells – cell-based, HCT116 clonal line, CellTiter-Glo, pilot screen (AID 824;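 active = viability at or below 27.92% in each of two runs, the all-compound median minus 4 SD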;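 note: 0% = 20 µM Hyamine control and 100% = vehicle cell control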); settings: HCT116 PTEN-deleted viability, 60 h, at 10 µM, stronger effect = lower value
[14] = RAM pathway blockade in budding yeast – dse1pr::URA3 reporter, 5-FOA selection, pilot screen (AID 869;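 active = inhibition over a set limit, the all-compound mean plus 3 SD, in both replicate runs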;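 note: 0% = DMSO wells with no growth and 100% = 10 µM 1-NA-PP1 with full growth; RAM network block rescues cells from 5-FOA so hits raise OD615 growth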); settings: S. cerevisiae dse1pr::URA3 5-FOA growth, OD615, 2 d; at 10 µM; stronger effect = higher value; strain carries analog-sensitive mutant Cbk1 kinase
[15] = RAM signaling pathway blockade in yeast – S. cerevisiae, Pdr1DBD-CYC8 efflux-inhibited sensitized strain, primary screen (AID 1298;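 active = RAM network inhibition above 8.4% in each of two replicates, 3 SD over the compound average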;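 note: 0% = DMSO untreated cells without growth and 100% = 10 µM 1-NA-PP1 full growth; higher means more yeast growth rescued from 5-FOA killing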); settings: S. cerevisiae cbk1-as DSE1-URA3 strain, 5-FOA growth OD615, 2 d; at 50 µM; stronger effect = higher value
[16] = H69AR cells + 2 uM doxorubicin, measured here: viability with 2 uM doxorubicin, stronger effect = lower value
[17] = H69AR cells, compound alone cytotoxicity

CCn1cc(C(=O)N2CCOCC2)c(=O)c2cc(S(=O)(=O)N(C)C3CCCCC3)ccc21
106%: viability [6, 17]
inactive: Her2 level [2] 89% | viability [3] 84% | viability [4] 108% | viability [5] 106% | differential viability (reversal) ([6]; H69AR cells + 2 uM doxorubicin) 19.7% | inhibition [7] 0.26% | inhibition [8] 0.5% | growth inhibition [9] -13.6% | growth inhibition [10] -19.3% | viability increase [11] -1.73% | viability [12] 100% | viability [13] 95.8% | inhibition [14] 0.85% | RAM network inhibition [15] 2.09%
86.7%: viability [6, 16]
84%: viability [1]

CC1CCc2nn(CC(=O)NCc3ccc(F)cc3)cc2C1 (stereo not given)
inactive: Her2 level [2] 102% | viability [3] 122% | viability [4] 79.4% | viability [5] 89.4% | differential viability (reversal) ([6]; H69AR cells + 2 uM doxorubicin) -4.28% | inhibition [7] -0.51% | inhibition [8] -2.33% | growth inhibition [9] -3.91% | growth inhibition [10] 8.68% | viability increase [11] -2.02% | viability [12] 86.4% | viability [13] 87.6% | inhibition [14] -0.73% | RAM network inhibition [15] 1.16%
122%: viability [1]
93.6%: viability [6, 16]
89.4%: viability [6, 17]

Cc1noc(/C=C/N(C)C)c1S(=O)(=O)N1CCCC(C(=O)N2CCc3ccccc32)C1 (stereo not given)
104%: viability [1]
89.2%: viability [6, 17]
inactive: Her2 level [2] 99% | viability [3] 104% | viability [4] 86.3% | viability [5] 89.2% | differential viability (reversal) ([6]; H69AR cells + 2 uM doxorubicin) -5.5% | inhibition [7] -5.2% | inhibition [8] -0.33% | growth inhibition [9] 5.67% | growth inhibition [10] -0.63% | viability increase [11] -0.98% | viability [12] 103% | viability [13] 109% | inhibition [14] 1.35% | RAM network inhibition [15] 4.08%
94.7%: viability [6, 16]

COc1nnc(-c2ccc(C)c(S(=O)(=O)NCCO)c2)c2ccccc12
87.9%: viability [6, 17]
93.5%: viability [1]
90.3%: viability [6, 16]
inactive: Her2 level [2] 108% | viability [3] 93.5% | viability [4] 110% | viability [5] 87.9% | differential viability (reversal) ([6]; H69AR cells + 2 uM doxorubicin) -2.42% | inhibition [7] -1.04% | inhibition [8] -6% | growth inhibition [9] -0.385% | growth inhibition [10] 10% | viability increase [11] -1.67% | viability [12] 106% | viability [13] 101% | inhibition [14] -0.06% | RAM network inhibition [15] 2.58%

CC(=O)N1c2c(cc(Br)cc2S(=O)(=O)NCC2COc3ccccc3O2)CC1C (stereo not given)
84.3%: viability [6, 16]
81.7%: viability [6, 17]
inactive: Her2 level [2] 85% | viability [3] 97.5% | viability [4] 88.9% | viability [5] 81.7% | differential viability (reversal) ([6]; H69AR cells + 2 uM doxorubicin) -2.64% | inhibition [7] -5.34% | inhibition [8] -2.06% | growth inhibition [9] -0.935% | growth inhibition [10] 8.23% | viability increase [11] 0.21% | viability [12] 83.2% | viability [13] 81% | inhibition [14] 0.495% | RAM network inhibition [15] 0.61%
97.5%: viability [1]

CCOC(=O)C(C)Sc1nnc(Cc2cc(=O)[nH]c(=O)[nH]2)n1-c1ccc(Cl)cc1 (stereo not given)
inactive: Her2 level [2] 96.5% | viability [3] 92.5% | viability [4] 102% | viability [5] 103% | differential viability (reversal) ([6]; H69AR cells + 2 uM doxorubicin) 4.81% | inhibition [7] 1.54% | inhibition [8] 5.5% | growth inhibition [9] -16.5% | growth inhibition [10] -11.5% | viability increase [11] 0.97% | viability [12] 104% | viability [13] 105% | inhibition [14] 1.45% | RAM network inhibition [15] 5.81%
98.2%: viability [6, 16]
103%: viability [6, 17]
92.5%: viability [1]

CCOn1c(=O)c(=O)n(OCc2ccccc2)c2ccccc21
74.5%: viability [6, 16]
86.5%: viability [1]
inactive: Her2 level [2] 88% | viability [3] 86.5% | viability [4] 78.5% | viability [5] 83.6% | differential viability (reversal) ([6]; H69AR cells + 2 uM doxorubicin) 9.08% | inhibition [7] -2.05% | inhibition [8] -6.33% | growth inhibition [9] -14% | growth inhibition [10] -6.63% | viability increase [11] -3.35% | viability [12] 95.8% | viability [13] 92% | inhibition [14] 2.35% | RAM network inhibition [15] 3.12%
83.6%: viability [6, 17]

CCOC(=O)N1CCC(NC(=O)c2ccc3c(c2)N(CC)CCS3)CC1
74.2%: viability [6, 17]
inactive: Her2 level [2] 91.5% | viability [3] 94.5% | viability [4] 100% | viability [5] 74.2% | differential viability (reversal) ([6]; H69AR cells + 2 uM doxorubicin) -5.34% | inhibition [7] -6.93% | inhibition [8] -0.33% | growth inhibition [9] -10.9% | growth inhibition [10] -0.105% | viability increase [11] -3.08% | viability [12] 98.2% | viability [13] 97% | inhibition [14] 3.51% | RAM network inhibition [15] 2.26%
94.5%: viability [1]
79.6%: viability [6, 16]

COc1cccc(-c2nnc(NC(C)=O)o2)c1
inactive: Her2 level [2] 99.5% | viability [3] 93.5% | viability [4] 103% | viability [5] 98.8% | differential viability (reversal) ([6]; H69AR cells + 2 uM doxorubicin) 7.19% | inhibition [7] -5.47% | inhibition [8] -4.33% | growth inhibition [9] -0.545% | growth inhibition [10] 1.75% | viability increase [11] -1% | viability [12] 101% | viability [13] 105% | inhibition [14] 1.76% | RAM network inhibition [15] 1.45%
91.6%: viability [6, 16]
98.8%: viability [6, 17]
93.5%: viability [1]

Cc1cccc(NC(=O)c2ccccc2O)c1C
60%: viability [1]
inactive: Her2 level [2] 75.5% | viability [3] 60% | viability [4] 59.2% | viability [5] 93.3% | differential viability (reversal) ([6]; H69AR cells + 2 uM doxorubicin) 4.91% | inhibition [7] -5.95% | inhibition [8] -3.61% | growth inhibition [9] 2.66% | growth inhibition [10] 1.19% | viability increase [11] -1.89% | viability [12] 86.5% | viability [13] 86.3% | inhibition [14] 1.33% | RAM network inhibition [15] 2.03%
88.4%: viability [6, 16]
93.3%: viability [6, 17]
